High-throughput results: PubChem, several laboratories
GDH-TPI counter = GDH-TPI coupling enzyme inhibitors, primary screen, artefact control for M. tuberculosis FBA inhibitor project, biochemical, absorbance, full deck | inhibition, % at 4.8 µM | hit rate 1.2% among 360,000 | GDH-TPI coupled enzyme counterscreen, NADH absorbance; in the data active = inhibition above about 30%;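 also: 0% = DMSO wells and 100% = wells lacking the enzyme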
FadD28 binding = inhibitors of FadD28 bisubstrate probe binding, primary screen, biochemical, fluorescence polarization, single point. Mycobacterium tuberculosis FadD28 fatty-acid-AMP ligase. inhibition, % at 12.5 µM. hit rate 0.22% among 360,000. AID 588549, 2011; in the data active = inhibition above about 8.5%, passing the limit was not always enough
FBA Mtb inh = Mtb FBA enzyme inhibitors, primary screen, biochemical, fluorescence, strain H37Rv; purified M. tuberculosis FBA, fluorescence read-out; inhibition, % at 1 µM; hit rate 2.3% among 360,000; AID 588726, 2011; in the data active = inhibition above about 27%;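 also: 0% = vehicle and 100% = reference inhibitor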
Target sequence (P9WQA3 whole entry, looked up): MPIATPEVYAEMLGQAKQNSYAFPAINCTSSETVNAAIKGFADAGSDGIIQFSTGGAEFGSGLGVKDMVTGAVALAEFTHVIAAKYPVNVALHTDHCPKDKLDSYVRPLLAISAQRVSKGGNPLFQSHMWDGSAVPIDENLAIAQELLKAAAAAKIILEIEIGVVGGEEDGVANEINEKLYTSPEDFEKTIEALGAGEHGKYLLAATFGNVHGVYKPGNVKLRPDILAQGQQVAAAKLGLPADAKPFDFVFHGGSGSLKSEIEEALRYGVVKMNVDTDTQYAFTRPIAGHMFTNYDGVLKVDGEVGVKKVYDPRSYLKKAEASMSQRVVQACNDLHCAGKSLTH
Mtb hypoxia inh = PubChem AID 1159583; M. tuberculosis hypoxia-regulated fluorescent reporter, fluorescence; fluorescence inhibition, % (test concentration not listed); hit rate 0.1% among 300,000; in the data active = fluorescence inhibition mostly above about 23%, no sharp cut-off; inactive = mostly below about 17%
Mtb BioA inh = M. tuberculosis BioA enzyme inhibitors, primary screen, biochemical, plate reader, single point, HTS. purified M. tuberculosis BioA enzyme. hit rate 0.096% among 360,000. inhibition, % at 9.99 µM. AID 602481, 2012; in the data active = inhibition above about 40%
Starred values were filed as active, the others as inactive; ? = inconclusive; / = no result given; + = active, no number. Hits are enriched below; roughly 2.9% of the tested compounds scored in any of these assays.

SMILES	GDH-TPI counter	FadD28 binding	FBA Mtb inh	Mtb hypoxia inh	Mtb BioA inh
Cc1ccc(C)c(-n2c(C)cc(/C=N/NC(=O)c3c(C)nc4cc(C)ccn34)c2C)c1	38.8*	-1.8	2.0	/	-2.2
CCN(CC)c1ccc(C=C2C(=O)OC(C)(C(C)(C)C)OC2=O)cc1 (stereo not drawn)	35.9*	1.1	-1.1	10.7	-1.8
CC(C)n1c(O)c(N=Nc2ccc(Cl)c(C(=O)O)c2)c2ccccc21	11.7	11.3*	-17.8	2.7	-0.6
CN(C)/C=C/c1onc(-c2c(F)cccc2Cl)c1C#N	31.4*	-2.9	-1.8	/	-0.7
Cc1nn(Cc2ccccc2)c(Cl)c1/C=N/NC(=O)c1cccnc1	10.1	-1.2	-0.1	/	103.9*
Cn1c(/C(C#N)=C(\O)c2ccc([N+](=O)[O-])cc2)nc2ccccc21	-5.7	0.0	1.4	2.8	/
CCC(C)NC(=O)c1cc2cc3ccc(OC)cc3nc2o1 (stereo not drawn)	21.1	-3.9	+	11.7	-1.7
C[C@@H]1CN([C@H](C)CO)C(=O)c2cc(NS(C)(=O)=O)ccc2O[C@@H](C)CCCCO[C@@H]1CN(C)S(C)(=O)=O	/	/	/	/	-2.4
Cc1ccc(/C=C2\C(=O)NC(=O)N(CC3CCCO3)C2=O)s1 (stereo not drawn)	11.7	-1.3	-0.7	-3.3	-1.0
Cc1ccc(NC(=O)CN2C(=O)N/C(=C/c3cccn3-c3ccc(C(=O)O)cc3)C2=O)cc1	21.5	17.8*	-0.3	11.7	/
Nc1cc(N)cc(-c2nc3ccccc3o2)c1	-5.3	-3.3	2.0	/	-0.7
O=C(O)CCC(=O)N1CCN(c2ccc(C(=O)c3ccc(F)cc3)cc2)CC1	38.3*	-0.7	-1.0	/	0.5
CCOC(=O)N1CCC(N2C(=O)c3ccccc3C2Nc2ccc3c(c2)OCCO3)CC1 (stereo not drawn)	-3.0	1.2	0.4	/	7.9
CC(=NNP(=S)(c1ccccc1)c1ccccc1)c1ccc(O)cc1O	/	/	/	10.9	/
C[C@H](CO)N1C[C@H](C)[C@@H](CN(C)S(C)(=O)=O)Oc2cc(C#CC3CCCC3)ccc2S1(=O)=O	/	/	/	/	1.9
O=C(CSc1n[nH]c(=O)[nH]c1=O)N/N=C/C=C/c1ccccc1	43.0*	0.1	-1.0	/	/
COc1cc2c(cc1OC)-c1cc(Nc3cccc(F)c3)nc(=O)n1CC2	33.8*	/	-2.0	2.7	1.2
O=c1[nH]cccc1-c1nc2ccccc2n1Cc1ccc(F)cc1	13.9	-1.9	172.5*	6.0	-0.8
COc1ccc(-n2nc3cc(C)c(NC(C)=O)cc3n2)cc1	6.7	-0.6	113.9*	4.7	-2.0
CCC(CC)c1nn2c(N)c(/C=C3\C=Nc4ccccc43)c(=O)nc2s1	18.6	-2.2	+	3.5	-0.3
CN(C)CCNC(=O)c1cccc2nc3c(ccc4ccccc43)nc12	-0.9	-2.3	4.1	/	/
CCOC(=O)CC(=O)CSc1nc(C)cc(C)c1C#N	6.1	-3.4	16.6	-8.2	-0.4
COc1cc(C=NNC(=O)c2cccc([N+](=O)[O-])c2)ccc1OC(=O)c1ccco1	/	/	/	1.7	/
COc1cc(NC(=O)CCCOc2ccc(Cl)cc2Cl)c(C(=O)O)cc1OC	13.0	-1.3	0.6	7.3	1.1
COc1cc(/C=N/N2C(=O)CSC2=S)ccc1O	38.4*	0.4	-9.0	/	2.5
SMILES	GDH-TPI counter	FadD28 binding	FBA Mtb inh	Mtb hypoxia inh	Mtb BioA inh
CNC(=S)NN=CC1=CCC2CC1C2(C)C (stereo not drawn)	/	/	/	7.4	/
CCOC(=O)C(=CNc1ccccc1C)C(=O)OCC	21.6	-0.6	-0.5	1.3	-0.4
CO[C@@H]1CN(C)C(=O)c2ccc(NC(C)=O)cc2OC[C@H](C)N(Cc2cncnc2)C[C@@H]1C	/	/	/	/	-3.1
CCn1c(O)c(N=Nc2ccc(Cl)c(C(=O)O)c2)c2ccccc21	35.0*	0.7	-19.5	5.5	0.5
CN(C)c1oc(-c2ccccc2)nc1C#N	18.2	-1.1	+	3.6	/
C[C@H](CO)N1C[C@H](C)[C@@H](CN(C)C(=O)c2ccccc2)OCCCC[C@H](C)Oc2ccc(NS(=O)(=O)c3ccc(Cl)cc3)cc2C1=O	/	/	/	/	0.2
CCOC(=O)COc1c(OC)cc(Cl)cc1C1Nc2ccccc2C(=O)N1c1cccc(C)c1 (stereo not drawn)	0.8	-1.0	17.5	8.0	-0.3
Cc1ccc(/C=C(\C#N)c2nc3ccccc3[nH]2)s1	36.7*	-3.2	1.4	15.8	-1.7
CNC(=O)/C(C#N)=C/c1ccc(OCCOc2ccccc2)cc1	40.1*	-1.1	0.5	14.7	-7.0
CCC(=O)NC[C@H]1[C@@H](c2ccc(-c3ccccc3)cc2)[C@H](CO)N1C(=O)C1CC1	/	/	/	/	-2.4
Cc1onc(-c2ccccc2Cl)c1C(=O)Nc1cccc(-c2nc3ncccn3c2C)c1	26.2	-2.9	175.3*	1.4	6.5
O=C(/C=C/c1cccc([N+](=O)[O-])c1)N1CCOCC1	3.8	-0.3	-3.3	0.6	/
N#Cc1ccc(C(=O)Nc2nnc(-c3cccs3)o2)cc1	32.9*	-1.8	0.0	-8.2	-1.7
COc1cc2c(cc1OC)C(c1cc3cc4c(cc3[nH]c1=O)OCO4)N(C(=O)C1CC1)CC2 (stereo not drawn)	38.3*	-3.0	11.1	17.0	-1.2
COc1cc(/C=N/Nc2nc3ccccc3o2)cc(OC)c1O	31.2*	2.3	2.6	/	-1.2
O=C(NN=Cc1ccc(-c2ccc(S(=O)(=O)Nc3ncccn3)cc2)o1)c1cc2ccccc2cc1O	/	/	/	19.9	/
COCC(=O)N[C@@H]1C=C[C@@H](CC(=O)NCc2ccccc2OC)O[C@H]1CO	/	/	/	/	-0.5
N#CC(=Cc1ccc(O)c(O)c1)C(=O)NCCc1ccccc1	/	/	/	4.2	/
COc1ccc([C@H]2CC(=O)C=C(c3cc4ccccc4s3)C2)cc1OC	32.6*	-3.3	0.4	/	2.4
O=C(NCc1ccccc1)c1cc2ccc(O)cc2oc1=O	0.0	-2.1	+	2.3	-0.6
CCC1CCCN1Cn1cnc2c([nH]c3ccc(Cl)cc32)c1=O (stereo not drawn)	11.5	-3.3	4.3	1.6	1.1
C[C@H](CO)N1C[C@H](C)[C@@H](CN(C)C(=O)c2ccccc2F)Oc2cc(-c3ccccc3)ccc2S1(=O)=O	/	/	/	/	3.1
Cc1c(C(=O)OCC(=O)N2CCCC(C)C2)oc2ccccc12 (stereo not drawn)	-7.2	-1.9	5.6	0.9	/
COc1ccc(-n2c(SCC(N)=O)nc3sc4c(c3c2=O)CCN(C)C4)cc1	34.6*	-2.4	35.5*	-2.4	?
CCOC(=O)N(C)C[C@@H]1OCc2ccccc2-c2c(n(C)c3ccccc23)C(=O)N([C@@H](C)CO)C[C@@H]1C	/	/	/	/	0.0
SMILES	GDH-TPI counter	FadD28 binding	FBA Mtb inh	Mtb hypoxia inh	Mtb BioA inh
Nc1ncc(Br)cc1Br	7.8	-1.3	0.9	2.1	/
O=C(NNC(=O)C1[C@H]2CCCC[C@@H]12)c1ccc(=O)oc1 (stereo partly drawn)	39.3*	1.2	14.3	-8.0	-1.1
COc1ccc(NC(=O)Nc2ccc3c(c2)C(=O)N([C@@H](C)CO)C[C@@H](C)[C@@H](CN(C)C(=O)NC(C)C)OCCCC[C@H](C)O3)cc1	/	/	/	/	-0.3
COc1ccc2c(CC(=O)N[C@@H](Cc3ccccc3)C(=O)O)cc(=O)oc2c1C	21.0	0.4	148.7*	0.4	-0.6
C[C@@H]1CN([C@@H](C)CO)C(=O)c2cc(C3=CCCC3)cnc2O[C@@H]1CN(C)C(=O)C1CCC1	/	/	/	/	-2.3
COc1ccccc1NS(=O)(=O)c1cccc(NC(=O)Nc2ccc(Cl)cc2)c1	9.3	31.3*	-2.1	12.7	/
CCN1[C@@H]2Cn3c(ccc(C4=CCCCC4)c3=O)[C@H]1[C@@H](C(=O)N1CCc3ccccc3C1)[C@@H]2CO	/	/	/	/	-0.4
CN(CC(Cc1ccccc1)N(CC(Cc1ccccc1)N(CCC(C)(C)C)N=O)N=O)N=O (stereo not drawn)	/	/	/	9.2	/
